From PubChem BioAssay
Rows were chosen to be rich in hits. Some 28% of all compounds tested hit in one or more screens of this group.
CYP2C19 activ: increases human CYP2C19 enzyme activity; 96,000 tested, under 10 active; recombinant CYP2C19, luciferin-H EGE luminescence; hits give high values; 0 = fully inhibited enzyme, 1 = untreated enzyme; P33261; AID 1025; activation factor at 5 µM;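 active means activation factor of at least 2 at 5 µM in the primary screen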;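 further: 0 = wells with 2.5 mM tranylcypromine and 1 = vehicle-only wells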
Target sequence (P33261 whole entry, looked up): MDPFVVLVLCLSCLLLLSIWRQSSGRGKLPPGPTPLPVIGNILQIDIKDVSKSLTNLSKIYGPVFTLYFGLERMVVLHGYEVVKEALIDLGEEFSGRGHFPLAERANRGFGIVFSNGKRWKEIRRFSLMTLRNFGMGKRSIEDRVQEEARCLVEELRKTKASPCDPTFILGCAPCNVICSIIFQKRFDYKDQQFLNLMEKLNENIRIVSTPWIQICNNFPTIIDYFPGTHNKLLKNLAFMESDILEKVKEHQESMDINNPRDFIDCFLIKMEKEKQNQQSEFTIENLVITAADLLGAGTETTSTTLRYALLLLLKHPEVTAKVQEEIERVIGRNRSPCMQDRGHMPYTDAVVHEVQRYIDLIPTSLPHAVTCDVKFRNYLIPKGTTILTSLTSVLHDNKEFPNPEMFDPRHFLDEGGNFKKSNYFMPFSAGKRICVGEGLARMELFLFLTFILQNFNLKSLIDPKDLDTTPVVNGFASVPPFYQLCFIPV
PTK2B oligo ant: antagonists of human Pyk2 oligomerization. Q14289. Q293 cells, Pyk2 FERM NanoBiT luminescence; hits give low values. z-score (the deposit names both 25 µM and 10 µM). actives 0.83% (n = 99,000);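 active means Z-score of -3 or lower, scaled per plate to the spread of control and sample wells; inactive means z-score above -3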;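 further: negative z-score means lost luminescence so less FERM oligomerization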
CYP2C9 inhib: inhibitors of human CYP2C9 | CYP2C9 Supersomes, luciferin-H conversion, luminescence | inhibition, % at 5 µM | actives 20% (n = 96,000) | P11712;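 active means blocking of liver enzyme CYP2C9 beyond about 50% at 5 µM, limit read from the data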
CYP2C9 act: increases human cytochrome P450 2C9 activity | activation factor at 5 µM | P11712 | recombinant CYP2C9, luciferin-H conversion, luminescence; hits give high values; factor 1 = untreated enzyme, 0 = blocked | actives 1.4% (n = 96,000);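 active means activation factor of 2 or more for CYP2C9 at a 5 µM dose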;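 further: 0 = sulfaphenazole-blocked wells and 1 = vehicle-only wells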
CYP2C19 inhib: blocks human cytochrome P450 2C19; P33261; CYP2C19 Supersomes, luciferin-H EGE luminescence, 30 min; inhibition, % at 5 µM; actives 21% (n = 96,000); AID 778;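 active means CYP2C19 inhibition above a set limit at 5 µM in the primary screen, cut at about 50% in these data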;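 further: plate controls were negative control wells for no effect and 2.5 mM tranylcypromine positive control for full effect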
Numbers without * were called inactive; / = no result shown.

SMILES	CYP2C19 activ	PTK2B oligo ant	CYP2C9 inhib	CYP2C9 act	CYP2C19 inhib
COc1cccc2c1OC1(C)CC2/C(=C(\C)O)C(=O)N1 (stereo unspecified)	1.1	-0.23	-1.7	1	-8.0
Cc1onc(-c2c(F)cccc2Cl)c1C(=O)Nc1nnc(C2CC2)s1	0.4	-1.77	63.4*	0.4	62.3*
O=C(NCc1ccco1)c1n[nH]c(=O)c2ccccc12	1	-0.71	10.8	0.9	3.5
Cc1ccc(S(=O)(=O)N/N=C\c2cccnc2)cc1	0.8	0.52	23.3	0.8	15.2
O=S(=O)(Nc1ncnc2sc3c(c12)CCC3)c1ccc(Cl)s1	0.9	-1.94	80.6*	0.2	6.1
COc1cc(C(=O)n2nc(C)cc2C)ccc1O	0.8	0.71	-18.7	1.2	16.5
O=C(CSc1ccc(-c2ccccc2)nn1)NCc1ccco1	/	-0.02	/	/	/
Cc1cc(C)n(CC(O)CN(c2ccccc2)S(=O)(=O)c2ccccc2)n1 (stereo unspecified)	0.9	0.16	17.8	0.8	13.4
CCC1(C)N(O)C(C)(C)C(c2ccc(F)cc2)=[N+]1[O-] (stereo unspecified)	/	-0.19	/	/	/
O=C(O)c1ccc2c(c1)OCCO2	1.1	2.01	9.4	0.9	-8.9
CC(C)CC(=O)Nc1ccc(F)c(Cl)c1	0.7	1.85	30.0	0.7	27.6
Cc1ccc(NC(=O)c2cc(-c3ccc(C)o3)nc3ccccc23)cc1	1	0.06	28.4	0.7	4.1
C=CCc1ccc(OCCn2cccc2C=O)c(OC)c1	0.3	-0.91	39.2	0.6	69.7*
O=C(Nc1c(C(=O)O)oc2ccc(Br)cc12)c1ccccc1	1	/	33.6	0.7	-0.7
Cc1c(C(=O)Nc2ccccc2N2CCOCC2)sc2nc3n(c(=O)c12)CCC3	1	/	-3.4	1	2.2
Clc1ccccc1-c1nnc2sc(-c3ccc4c(c3)OCO4)nn12	0.8	-0.44	44.1	0.6	16.5
Cc1ccc(NC(=O)c2cnn(-c3ccccc3)c2NC(=O)c2ccco2)cc1	0.9	-0.61	34.7	0.7	14.4
Cc1cc(NC(=O)c2cc(-c3ccc(C)s3)nc3ccccc23)no1	0.3	/	85.7*	0.1	66.7*
Cc1cc(F)ccc1S(=O)(=O)Nc1ccccc1C(=O)Nc1ccccc1N1CCOCC1	0.2	-1.53	86.8*	0.1	83.3*
COc1ccc(-c2noc(CCC(N)=O)n2)cc1OC	1	-0.18	-10.5	1.1	3.3
N#C/C(=C\c1ccccc1)c1nc2ncccc2[nH]1	0.8	-0.23	66.0*	0.3	15.7
O=C(Nc1ccccc1)NC1(C(=O)NCc2cccs2)CCCCC1	0.9	1.66	63.3*	0.4	12.6
C(#CCN1CCOCC1)COCCCOC(c1ccccc1)c1ccccc1	0.4	-0.97	69.5*	0.3	59.0*
CC1CN(S(=O)(=O)c2cccc(C(=O)NCc3ccc4c(c3)OCO4)c2)CC(C)O1 (stereo unspecified)	0.9	0.81	11.3	0.9	10.2
Cn1c(C2=C(O)CN(c3ccc4c(c3)OCCO4)C2=N)nc2ccccc21	0.8	-0.31	0.0	1	16.1
SMILES	CYP2C19 activ	PTK2B oligo ant	CYP2C9 inhib	CYP2C9 act	CYP2C19 inhib
CCOCc1cc(C)[nH]c(=O)c1C#N	1	1.87	3.5	1	4.9
O=C(c1ccc2nc(N3CCCCC3)sc2c1)N1CCN(c2ccccn2)CC1	0.6	/	36.8	0.6	43.2
CCOCCCNC(=S)NNC(=O)CCn1nc(C)c(Br)c1C	0.7	0.53	-6.2	1.1	34.5
CCCN(CCC)C(=O)Cn1c(=O)n(CCCCC(=O)NCc2ccco2)c(=O)c2ccccc21	0.7	-0.48	69.4*	0.3	30.2
Cc1occc1C(=O)NNC(=S)Nc1ccccc1	0.6	0.04	17.7	0.8	45.0
Cc1cc(C)cc(N(CC(=O)NCc2ccco2)C(=O)c2snc(C(N)=O)c2N)c1	/	-0.01	/	/	/
Cc1ccc(/C(O)=C2/C(=O)C(=O)N(Cc3cccnc3)C2c2ccccn2)cc1 (stereo unspecified)	0.3	0.84	89.9*	0.1	66.0*
Fc1ccc(N2CCN(C(c3cccs3)c3nnnn3C3CCCC3)CC2)cc1 (stereo unspecified)	0	-2.53	98.1*	0	95.9*
CCC(=O)c1ccccc1OCCCn1cncn1	0.1	1.57	30.8	0.7	89.9*
O=C(NCCOc1ccc(Cl)cc1)C1CC(=O)N(c2ccc(F)cc2)C1 (stereo unspecified)	0.7	-0.7	-12.4	1.1	32.9
CC(=O)c1cccc(NC(=O)CN2C(=O)C3C4C=CC(C4)C3C2=O)c1 (stereo unspecified)	0	0.75	72.1*	0.3	95.4*
O=C(COc1ccc(S(=O)(=O)N2CCCC2)cc1Cl)NCc1ccco1	0.9	0.33	85.4*	0.1	7.5
Cc1ccc(Cn2c(NCCCn3ccnc3)nc3c2c(=O)n(C)c(=O)n3C)cc1	0	-0.21	98.7*	0	98.0*
COc1ccc(N2CCN(C(=O)CCNS(=O)(=O)c3ccc(Br)s3)CC2)cc1	0.2	2.23	90.8*	0.1	80.0*
COc1ccc(N2CCN(C(c3cccc(OC)c3OC)c3nnnn3C3CCCC3)CC2)cc1 (stereo unspecified)	0.2	-2.56	73.1*	0.3	79.9*
O=C1[C@H]2[C@@H](C(=O)N1c1cccc3ccccc13)C1(C(=O)c3ccccc3C1=O)N1CCC[C@@H]21	0.6	0.54	26.2	0.7	38.2
COc1ccc(NC(C)=O)cc1NC(C)C(=O)Nc1ccc(F)c(F)c1F (stereo unspecified)	0.3	-0.61	46.6	0.5	70.4*
COc1cccc(NC(=O)Cn2c(SCC(=O)N3CCOCC3)nc3ccccc32)c1	0.3	-0.13	80.0*	0.2	71.2*
COc1ccc(C2CC(C(F)(F)F)n3nc(C(=O)O)c(Cl)c3N2)cc1OC (stereo unspecified)	1.1	0.56	2.2	1	-8.7
O=C(O)CCc1ccc(-c2ccccc2)n1NC(=O)c1sc2ccccc2c1Cl	1.1	0.49	23.6	0.8	-11.1
O=C(c1cccnc1)N1CCN(C(=O)c2ccco2)CC1	/	0.17	/	/	/
Cc1ccc2nc(NC(=O)CSc3ncnc4c3oc3ccccc34)sc2c1	0.8	/	27.1	0.7	21.8
O=C(N/C=N/OCc1ccc(Cl)cc1Cl)NOCc1ncc(C(F)(F)F)cc1Cl	0	-0.02	85.8*	0.1	96.9*
Cc1ccc(CNC(=O)CSc2nc(C)cc(C)c2C#N)cc1	0.4	-0.79	-39.8	1.4	56.8*
CC1Cc2nc(SCC(=O)c3ccccc3)n(Cc3ccccc3)c(=O)c2S1 (stereo unspecified)	0.5	/	97.3*	0	47.1
Cc1n[nH]c(C)c1S(=O)(=O)NCCc1ccc(Cl)cc1	0.7	0.59	12.3	0.9	29.7
CCCCn1c(CN(C)Cc2ccccc2)nc2c1c(=O)n(C)c(=O)n2C	0.4	-0.38	98.1*	0	55.1*
COc1ccc(CN2C(=O)c3cccnc3C2Nc2ccc(C)cc2)cc1 (stereo unspecified)	0.4	-0.93	62.7*	0.4	63.4*
Cc1c(C(=O)NCc2ccccc2Cl)oc2c1C(=O)CCC2	0.8	/	19.4	0.8	15.1
CCNC(=O)NC(=O)COC(=O)CNC(=O)COc1ccccc1	1.1	1.6	-13.6	1.1	-5.2
